Records with an inconclusive call do not appear. Calls of active or inactive are those of the source. How the source made its calls: active means hit-call score of the fitted dose curve at least 0.9, where 1 is the maximum; inconclusive means response in the unintended direction; inactive means score below 0.9.
Legend:
[1] = molecular target: human Rho Associated Coiled-coil Containing Protein Kinase 1 (ROCK1), ROCK1 (gene 6093) (UniProt Q13464); test: NVS_ENZ_hROCK1: NovaScreen (NVS) Enzymatic Assay for human Rho Associated Coiled-coil Containing Protein Kinase 1 (ROCK1) (AID 2283214)
Summary of the method: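 Cell-free recombinant human ROCK1 activity assay; fluorescent substrate and product separated by electrophoretic mobility shift, read 1 h after dosing. Screened in duplicate at 25 uM; loss of signal versus DMSO baseline scored as inhibition.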

[2] = molecular target: rabbit Imidazoline 2 Central (I2C), CKB (gene 100009085) (UniProt P00567); test: NVS_ENZ_rabI2C: NovaScreen (NVS) Enzymatic Assay for rabbit Imidazoline 2 Central (I2C) (AID 2283228)
rabbit Imidazoline 2 Central (I2C), CKB (gene 100009085), sequence (P00567 whole entry, looked up): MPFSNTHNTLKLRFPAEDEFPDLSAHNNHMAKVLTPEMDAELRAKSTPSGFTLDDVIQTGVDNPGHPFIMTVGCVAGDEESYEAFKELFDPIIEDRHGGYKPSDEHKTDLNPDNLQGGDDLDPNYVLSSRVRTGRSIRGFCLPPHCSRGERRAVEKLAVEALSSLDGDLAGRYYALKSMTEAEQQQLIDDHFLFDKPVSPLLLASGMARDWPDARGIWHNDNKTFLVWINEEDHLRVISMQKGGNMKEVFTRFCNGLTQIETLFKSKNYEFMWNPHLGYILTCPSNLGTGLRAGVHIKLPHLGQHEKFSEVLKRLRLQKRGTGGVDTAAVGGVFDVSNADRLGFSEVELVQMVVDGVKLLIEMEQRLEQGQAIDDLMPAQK
Summary of the method: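 Rabbit brain membranes, cell-free; readout by filter-based scintillation counting 1.5 hours after dosing, loss of signal vs DMSO. Initial duplicate test at 25 uM, then concentration-response with 50 uM top concentration.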

[3] = molecular target: human Vascular Endothelial Growth Factor Receptor 2 (VEGFR2), KDR (gene 3791) (UniProt P35968); test: NVS_ENZ_hVEGFR2: NovaScreen (NVS) Enzymatic Assay for human Vascular Endothelial Growth Factor Receptor 2 (VEGFR2) (AID 2283230)
human Vascular Endothelial Growth Factor Receptor 2 (VEGFR2), KDR (gene 3791), sequence (P35968 whole entry, looked up): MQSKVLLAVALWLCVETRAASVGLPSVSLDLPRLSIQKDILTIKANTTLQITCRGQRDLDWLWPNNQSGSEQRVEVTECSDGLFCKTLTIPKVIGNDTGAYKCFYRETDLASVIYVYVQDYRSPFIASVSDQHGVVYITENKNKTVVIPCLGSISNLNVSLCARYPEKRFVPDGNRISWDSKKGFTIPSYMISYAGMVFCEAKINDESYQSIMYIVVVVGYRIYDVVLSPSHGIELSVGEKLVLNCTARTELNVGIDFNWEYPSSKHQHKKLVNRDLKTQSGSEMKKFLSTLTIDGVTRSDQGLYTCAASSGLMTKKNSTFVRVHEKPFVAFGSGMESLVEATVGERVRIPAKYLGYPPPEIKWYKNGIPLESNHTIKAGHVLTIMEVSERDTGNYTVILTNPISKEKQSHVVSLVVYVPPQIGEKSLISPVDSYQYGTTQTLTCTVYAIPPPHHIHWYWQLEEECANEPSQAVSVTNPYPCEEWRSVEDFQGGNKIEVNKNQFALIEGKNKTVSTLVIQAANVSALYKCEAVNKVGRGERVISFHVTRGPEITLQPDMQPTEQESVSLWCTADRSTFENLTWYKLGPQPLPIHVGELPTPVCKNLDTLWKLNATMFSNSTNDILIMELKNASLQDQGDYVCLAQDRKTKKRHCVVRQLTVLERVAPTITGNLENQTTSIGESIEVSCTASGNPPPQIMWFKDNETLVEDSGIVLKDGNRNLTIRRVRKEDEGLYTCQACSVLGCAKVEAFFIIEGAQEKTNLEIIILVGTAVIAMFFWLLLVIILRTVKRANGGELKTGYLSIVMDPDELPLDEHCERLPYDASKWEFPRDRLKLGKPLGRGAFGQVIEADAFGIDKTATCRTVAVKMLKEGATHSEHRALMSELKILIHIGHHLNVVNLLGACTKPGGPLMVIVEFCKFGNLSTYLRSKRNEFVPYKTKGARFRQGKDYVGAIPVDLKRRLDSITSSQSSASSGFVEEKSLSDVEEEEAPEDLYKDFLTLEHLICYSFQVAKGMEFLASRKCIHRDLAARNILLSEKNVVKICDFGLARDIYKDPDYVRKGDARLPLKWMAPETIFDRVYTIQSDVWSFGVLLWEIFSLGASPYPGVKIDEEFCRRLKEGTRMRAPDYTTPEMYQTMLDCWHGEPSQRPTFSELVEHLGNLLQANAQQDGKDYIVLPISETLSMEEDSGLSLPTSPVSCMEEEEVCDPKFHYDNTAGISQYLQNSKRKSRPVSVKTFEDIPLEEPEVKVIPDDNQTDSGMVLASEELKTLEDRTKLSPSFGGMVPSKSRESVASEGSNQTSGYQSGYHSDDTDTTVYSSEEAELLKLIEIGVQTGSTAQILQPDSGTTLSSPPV
Summary of the method: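 Cell-free recombinant VEGFR2 kinase, fluorescent substrate with electrophoretic mobility-shift separation; read 1 h after dosing. Screened at 25 uM in duplicate, hits to concentration-response up to 50 uM; loss-of-signal versus DMSO.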

[4] = molecular target: rat Constitutive Nitric Oxide Synthase (CNOS), Nos1 (gene 24598) (UniProt P29476); test: NVS_ENZ_rCNOS: NovaScreen (NVS) Enzymatic Assay for rat Constitutive Nitric Oxide Synthase (CNOS) (AID 2283236)
Summary of the method: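 Enzyme activity in rat brain membrane preparation, read 1 h after dosing by filter-based radiometric scintillation counting. Primary screen in duplicate at 25 uM; actives (e.g., ≥30% inhibition) then run in concentration-response up to 50 uM.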

[5] = NVS_GPCR_bNPY_NonSelective: NovaScreen (NVS) G Protein-Coupled Receptor Assay for bovine Neuropeptide Y (NPY) Receptor, Non-selective Binding (AID 2283245)
Summary of the method: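 Bovine hippocampal membranes incubated 1 hour with radioligand and test chemical. Bound ligand measured by filter-based scintillation counting. Single-concentration screen at 25 uM in duplicate, then concentration-response up to 50 uM.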

[6] = molecular target: human Sirtuin 2 (SIRT2), SIRT2 (gene 22933) (UniProt Q8IXJ6); test: NVS_ENZ_hSIRT2: NovaScreen (NVS) Enzymatic Assay for human Sirtuin 2 (SIRT2) (AID 2283217)
human Sirtuin 2 (SIRT2), SIRT2 (gene 22933), sequence (Q8IXJ6 whole entry, looked up): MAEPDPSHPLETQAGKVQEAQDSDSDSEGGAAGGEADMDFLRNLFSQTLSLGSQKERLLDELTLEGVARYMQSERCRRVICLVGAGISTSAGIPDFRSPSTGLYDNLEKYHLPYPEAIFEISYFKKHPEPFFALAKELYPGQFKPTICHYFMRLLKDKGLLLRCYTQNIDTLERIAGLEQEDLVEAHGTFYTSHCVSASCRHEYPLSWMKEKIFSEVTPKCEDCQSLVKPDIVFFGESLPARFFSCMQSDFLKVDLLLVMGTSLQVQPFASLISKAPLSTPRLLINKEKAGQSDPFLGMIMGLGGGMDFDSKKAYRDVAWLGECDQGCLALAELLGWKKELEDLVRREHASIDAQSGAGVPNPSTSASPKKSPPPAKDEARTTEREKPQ
Summary of the method: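 Cell-free recombinant human SIRT2, fluorescent substrate with product separated by electrophoretic mobility shift, 1 hr. Screened in duplicate at 25 uM; hits rerun singly in concentration-response up to 50 uM, relative to DMSO.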

[7] = molecular target: human Sirtuin 1 (SIRT1), SIRT1 (gene 23411) (UniProt Q96EB6); test: NVS_ENZ_hSIRT1: NovaScreen (NVS) Enzymatic Assay for human Sirtuin 1 (SIRT1) (AID 2283219)
human Sirtuin 1 (SIRT1), SIRT1 (gene 23411), sequence (Q96EB6 whole entry, looked up): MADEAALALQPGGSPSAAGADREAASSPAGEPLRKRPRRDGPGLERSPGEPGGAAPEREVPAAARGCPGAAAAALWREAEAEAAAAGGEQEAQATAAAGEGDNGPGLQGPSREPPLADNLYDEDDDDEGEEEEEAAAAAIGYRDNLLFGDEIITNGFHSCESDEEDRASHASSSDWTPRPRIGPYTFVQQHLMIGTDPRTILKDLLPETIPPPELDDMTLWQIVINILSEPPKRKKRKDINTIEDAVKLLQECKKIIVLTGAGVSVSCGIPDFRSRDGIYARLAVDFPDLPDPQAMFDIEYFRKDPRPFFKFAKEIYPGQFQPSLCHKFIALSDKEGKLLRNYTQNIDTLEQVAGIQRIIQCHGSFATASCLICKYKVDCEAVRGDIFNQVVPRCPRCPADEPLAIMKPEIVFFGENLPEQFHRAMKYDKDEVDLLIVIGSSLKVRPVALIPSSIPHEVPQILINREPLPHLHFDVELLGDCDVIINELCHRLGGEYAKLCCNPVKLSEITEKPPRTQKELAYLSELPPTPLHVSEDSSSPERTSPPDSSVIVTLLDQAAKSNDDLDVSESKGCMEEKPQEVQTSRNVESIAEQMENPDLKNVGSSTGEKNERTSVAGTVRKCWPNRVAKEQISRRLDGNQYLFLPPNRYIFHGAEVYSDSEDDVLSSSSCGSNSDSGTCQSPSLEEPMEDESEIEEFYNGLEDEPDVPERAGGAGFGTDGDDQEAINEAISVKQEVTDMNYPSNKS
Summary of the method: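 Cell-free recombinant SIRT1 with a fluorescent substrate; substrate and product separated by electrophoretic mobility shift and read by fluorescence intensity, 1 h after dosing. Primary screen at 25 uM in duplicate; hits re-run in concentration-response up to 50 uM, relative to DMSO.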

[8] = molecular target: guinea pig Leukotriene D4 Receptor (LTD4), CYSLTR1 (gene 100135514) (UniProt Q2NNR5); test: NVS_GPCR_gLTD4: NovaScreen (NVS) G Protein-Coupled Receptor Assay for guinea pig Leukotriene D4 Receptor (LTD4) (AID 2283248)
guinea pig Leukotriene D4 Receptor (LTD4), CYSLTR1 (gene 100135514), sequence (Q2NNR5 whole entry, looked up): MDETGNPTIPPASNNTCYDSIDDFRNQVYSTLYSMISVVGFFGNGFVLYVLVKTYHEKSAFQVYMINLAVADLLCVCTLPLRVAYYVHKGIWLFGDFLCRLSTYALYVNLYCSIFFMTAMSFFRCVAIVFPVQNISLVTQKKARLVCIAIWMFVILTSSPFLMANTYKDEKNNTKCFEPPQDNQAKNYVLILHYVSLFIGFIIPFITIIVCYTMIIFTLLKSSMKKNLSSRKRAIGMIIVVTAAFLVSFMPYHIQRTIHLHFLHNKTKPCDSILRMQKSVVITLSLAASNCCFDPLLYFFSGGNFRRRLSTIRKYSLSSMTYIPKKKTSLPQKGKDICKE
Summary of the method: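 Radioligand displacement on guinea pig lung membranes, 1 h incubation, filtration and scintillation counting; DMSO as negative control. Duplicate 25 uM primary screen, then singleton concentration-response up to 50 uM.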

[9] = molecular target: human Sirtuin 3 (SIRT3), SIRT3 (gene 23410) (UniProt Q9NTG7); test: NVS_ENZ_hSIRT3: NovaScreen (NVS) Enzymatic Assay for human Sirtuin 3 (SIRT3) (AID 2283222)
human Sirtuin 3 (SIRT3), SIRT3 (gene 23410), sequence (Q9NTG7 whole entry, looked up): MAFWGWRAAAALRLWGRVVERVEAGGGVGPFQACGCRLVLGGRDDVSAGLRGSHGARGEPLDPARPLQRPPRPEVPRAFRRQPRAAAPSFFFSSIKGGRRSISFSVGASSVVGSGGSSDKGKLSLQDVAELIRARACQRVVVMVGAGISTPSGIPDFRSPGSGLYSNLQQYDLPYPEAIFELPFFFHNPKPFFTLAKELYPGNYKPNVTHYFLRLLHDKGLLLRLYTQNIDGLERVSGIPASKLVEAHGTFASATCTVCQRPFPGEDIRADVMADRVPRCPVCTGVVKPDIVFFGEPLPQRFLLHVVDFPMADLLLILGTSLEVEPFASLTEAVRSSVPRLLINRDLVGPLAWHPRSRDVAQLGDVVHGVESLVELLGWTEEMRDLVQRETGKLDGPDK
Summary of the method: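 Cell-free enzyme assay with recombinant protein and fluorescent substrate, product separated by electrophoretic mobility shift; read 1 hour after dosing. Screened in duplicate at 25 uM, then singleton concentration-response up to 50 uM; loss of signal versus DMSO.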

[10] = molecular target: bovine Dopamine Receptor (DR), Non-selective Binding, DRD1 (gene 281125) (UniProt Q95136); test: NVS_GPCR_bDR_NonSelective: NovaScreen (NVS) G Protein-Coupled Receptor Assay for bovine Dopamine Receptor (DR), Non-selective Binding (AID 2283241)
bovine Dopamine Receptor (DR), Non-selective Binding, DRD1 (gene 281125), sequence (Q95136 whole entry, looked up): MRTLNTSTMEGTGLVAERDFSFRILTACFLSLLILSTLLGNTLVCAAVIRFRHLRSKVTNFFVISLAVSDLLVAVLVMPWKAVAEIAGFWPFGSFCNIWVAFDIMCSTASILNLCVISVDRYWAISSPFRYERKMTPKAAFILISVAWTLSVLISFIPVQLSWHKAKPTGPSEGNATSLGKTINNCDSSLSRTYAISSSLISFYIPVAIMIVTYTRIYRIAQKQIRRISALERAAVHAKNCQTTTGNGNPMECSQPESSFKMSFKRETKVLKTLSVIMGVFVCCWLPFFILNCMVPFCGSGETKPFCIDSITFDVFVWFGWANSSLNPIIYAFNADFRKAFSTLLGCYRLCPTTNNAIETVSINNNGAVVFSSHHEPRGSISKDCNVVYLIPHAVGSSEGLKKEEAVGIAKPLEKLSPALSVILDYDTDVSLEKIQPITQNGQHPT
Summary of the method: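 Bovine striatal membranes; radioligand displacement read by filtration and scintillation counting 1 h after dosing, loss of signal vs DMSO. Screened in duplicate at 25 uM, then concentration-response for hits.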

[11] = test system: bovine Histamine 1 Receptor (H1), gene 281231; test: NVS_GPCR_bH1: NovaScreen (NVS) G Protein-Coupled Receptor Assay for bovine Histamine 1 Receptor (H1) (AID 2283246)
Summary of the method: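 Radioligand displacement on bovine cerebellar membranes, 1 h after dosing, filter-based scintillation read-out; loss of signal vs DMSO. Duplicate single-concentration screen at 25 uM, then concentration-response up to 50 uM for hits.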

[12] = molecular target: sheep Cyclooxygenase-1 (Cox1), PTGS1 (gene 443551) (UniProt P05979); test: NVS_ENZ_oCOX1: NovaScreen (NVS) Enzymatic Assay for sheep Cyclooxygenase-1 (Cox1) (AID 2283239);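 further: actives reduce cyclooxygenase activity so potencies are for inhibitors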
sheep Cyclooxygenase-1 (Cox1), PTGS1 (gene 443551), sequence (P05979 whole entry, looked up): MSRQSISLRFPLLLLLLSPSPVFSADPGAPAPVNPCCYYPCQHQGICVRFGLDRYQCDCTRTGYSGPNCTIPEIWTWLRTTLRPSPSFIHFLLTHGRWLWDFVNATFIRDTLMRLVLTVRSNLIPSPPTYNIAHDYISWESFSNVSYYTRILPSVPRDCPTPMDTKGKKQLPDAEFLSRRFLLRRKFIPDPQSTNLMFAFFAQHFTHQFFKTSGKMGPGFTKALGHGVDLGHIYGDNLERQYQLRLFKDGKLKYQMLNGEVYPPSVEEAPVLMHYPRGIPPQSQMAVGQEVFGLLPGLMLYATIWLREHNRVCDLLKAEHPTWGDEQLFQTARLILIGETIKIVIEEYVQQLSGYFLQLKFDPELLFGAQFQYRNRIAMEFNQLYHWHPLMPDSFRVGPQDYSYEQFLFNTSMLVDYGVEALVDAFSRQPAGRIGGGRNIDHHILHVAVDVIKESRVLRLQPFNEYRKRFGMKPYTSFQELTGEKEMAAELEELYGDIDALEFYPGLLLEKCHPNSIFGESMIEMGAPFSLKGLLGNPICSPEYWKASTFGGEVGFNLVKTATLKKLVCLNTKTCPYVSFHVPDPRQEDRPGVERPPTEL
Summary of the method: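 COX1 from ovine seminal vesicles, activity read colorimetrically about 0.66 h after dosing. Primary screen in duplicate at 25 uM; actives retested in concentration series; loss of signal fitted versus DMSO.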

[13] = molecular target: Adenosine receptor A1 (Bos taurus) (UniProt P28190); test: NVS_GPCR_bAdoR_NonSelective: NovaScreen (NVS) G Protein-Coupled Receptor Assay for bovine Adenosine Receptor (AdoR), Non-selective Binding (AID 2283244)
Adenosine receptor A1 (Bos taurus), sequence (P28190 whole entry, looked up): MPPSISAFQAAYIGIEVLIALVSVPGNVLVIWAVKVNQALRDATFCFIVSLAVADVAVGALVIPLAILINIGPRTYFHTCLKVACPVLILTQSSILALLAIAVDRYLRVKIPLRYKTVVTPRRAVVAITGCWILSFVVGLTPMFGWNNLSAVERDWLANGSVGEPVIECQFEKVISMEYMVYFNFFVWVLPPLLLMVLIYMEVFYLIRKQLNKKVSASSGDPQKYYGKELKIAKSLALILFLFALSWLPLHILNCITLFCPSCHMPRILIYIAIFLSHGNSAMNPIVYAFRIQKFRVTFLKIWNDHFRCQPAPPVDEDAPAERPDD
Summary of the method: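 Bovine striatal membranes, radioligand displacement binding, 1 h after dosing, filter-based scintillation counting. Screened in duplicate at 25 uM, then concentration-response up to 50 uM; loss of specific binding relative to DMSO.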

[14] = molecular target: human Vascular Endothelial Growth Factor Receptor 3 (VEGFR3), FLT4 (gene 2324) (UniProt P35916); test: NVS_ENZ_hVEGFR3: NovaScreen (NVS) Enzymatic Assay for human Vascular Endothelial Growth Factor Receptor 3 (VEGFR3) (AID 2283229)
Summary of the method: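 Cell-free recombinant VEGFR3 kinase reaction with fluorescent substrate, read 1 h after dosing by electrophoretic mobility shift separation of substrate and product. Single-concentration duplicate screen at 25 uM, then concentration-response up to 50 uM; loss of activity versus DMSO.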

[15] = molecular target: human Vascular Endothelial Growth Factor Receptor 1 (VEGFR1), FLT1 (gene 2321) (UniProt P17948); test: NVS_ENZ_hVEGFR1: NovaScreen (NVS) Enzymatic Assay for human Vascular Endothelial Growth Factor Receptor 1 (VEGFR1) (AID 2283226)
Summary of the method: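 Cell-free assay of recombinant human VEGFR1 kinase with substrate, measured 1 h after dosing; fluorescence with electrophoretic mobility-shift separation of substrate and product, referenced to DMSO; primary screen at 25 uM in duplicate, actives then run in concentration series.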

[16] = molecular target: human SRC Proto-Oncogene, Non-receptor Tyrosine Kinase (SRC), SRC (gene 6714) (UniProt P12931); test: NVS_ENZ_hSRC: NovaScreen (NVS) Enzymatic Assay for human SRC Proto-Oncogene, Non-receptor Tyrosine Kinase (SRC) (AID 2283223)
Summary of the method: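 Cell-free kinase activity assay with fluorescent substrate, product separated by electrophoretic mobility shift, read 1 h after dosing. Duplicate single point at 25 uM, then concentration-response up to 50 uM; loss of signal versus DMSO.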

[17] = test system: guinea pig Leukotriene B4 Receptor (LTB4), gene 100379538; test: NVS_GPCR_gLTB4: NovaScreen (NVS) G Protein-Coupled Receptor Assay for guinea pig Leukotriene B4 Receptor (LTB4) (AID 2283247)
Summary of the method: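 Radioligand displacement on guinea pig spleen membranes, filter-based scintillation counting 2 h after dosing. Primary duplicate single point at 25 uM; hits over threshold (e.g. 30% inhibition) run in concentration-response up to 50 uM, DMSO baseline.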

[18] = molecular target: human Protein Tyrosine Phosphatase Receptor Type M (PTPRM), PTPRM (gene 5797) (UniProt P28827); test: NVS_ENZ_hPTPRM: NovaScreen (NVS) Enzymatic Assay for human Protein Tyrosine Phosphatase Receptor Type M (PTPRM) (AID 2283215)
Summary of the method: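 Cell-free recombinant PTPRM with fluorogenic substrate; product separated from substrate by electrophoretic mobility shift and read by fluorescence, 1.33 h after dosing. Primary screen single concentration (25 uM) in duplicate; actives retested in concentration series; loss of signal versus DMSO.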

SMILES: CCCOc1sc(C(=O)N2CCC(c3cc(CN)ccc3F)CC2)c(C)c1Br
- outcome [1]: inactive
- AC50 [2]: 4.64 µM (active)
- outcome [3]: inactive
- outcome [4]: inactive
- AC50 [5]: 36.3 µM (active)

SMILES: CCCCCCCC(=O)O
- outcome [6]: inactive
- AC50 [7]: 6.65 µM (active)
- outcome [2]: inactive
- outcome [8]: inactive

SMILES: CCC(=C(c1ccc(O)cc1)c1ccc(OCCN(C)C)cc1)c1ccccc1
- outcome [9]: inactive
- AC50 [2]: 0.408 µM (active)

SMILES: c1ccc2cc3c(ccc4ccccc43)cc2c1
- AC50 [10]: 32.8 µM (active)
- outcome [11]: inactive

SMILES: CCCCC(CC)COC(=O)CCCCC(=O)OCC(CC)CCCC (stereo not given)
- outcome [7]: inactive

SMILES: C#C[C@]1(O)CC[C@H]2[C@@H]3CCC4=CC(=O)CC[C@@H]4[C@H]3CC[C@@]21C
- outcome [11]: inactive

SMILES: N#C[C@@H]1CC(F)(F)CN1C(=O)CNC1CC2CCC(C1)N2c1ncccn1 (stereo not given in full)
- outcome [12]: inactive

SMILES: CC(C)(C)c1ccc(O)c(C(C)(C)C)c1
- outcome [3]: inactive
- outcome [13]: inactive

SMILES: Nc1cccc2c(N)cccc12
- outcome [7]: inactive
- outcome [9]: inactive
- outcome [14]: inactive
- outcome [13]: inactive

SMILES: CCCCOCCO
- outcome [6]: inactive
- outcome [15]: inactive

SMILES: CN1CCN(c2ccccc2/C=C2\SCCN(c3ccc(Cl)c(Cl)c3)C2=O)CC1
- outcome [4]: inactive

SMILES: COCC(C)OCC(C)O (stereo not given)
- outcome [6]: inactive
- outcome [7]: inactive
- outcome [16]: inactive

SMILES: Oc1cccc(O)c1
- AC50 [12]: 10.4 µM (active)

SMILES: Cc1oc(-c2ccccc2)nc1CCOc1ccc(C[C@H](Nc2ccccc2C(=O)c2ccccc2)C(=O)O)cc1
- AC50 [6]: 18.3 µM (active)
- AC50 [12]: 26.5 µM (active)
- outcome [5]: inactive
- outcome [17]: inactive
- outcome [8]: inactive

SMILES: CC[C@H](C)[C@@H](C(=O)O)n1sc2ccccc2c1=O
- outcome [7]: inactive
- outcome [17]: inactive
- outcome [8]: inactive

SMILES: CCCCCCCCCCCCc1ccccc1S(=O)(=O)O
- AC50 [18]: 16.3 µM (active)
- AC50 [6]: 24.4 µM (active)
- outcome [16]: inactive
- AC50 [14]: 9.14 µM (active)
- AC50 [3]: 39.2 µM (active)
- AC50 [12]: 9.01 µM (active)
- AC50 [17]: 7.5 µM (active)
- AC50 [8]: 25 µM (active)
